We go through 40 molecules from PubChem BioAssay AID602477 (National Center for Advancing Translational Sciences (NCATS), 2012).

Inconclusive results are not listed. Activity calls are given as the source filed them. The call rests on the fitted dose curve; in most records, active means well fitted activation curve with a large enough effect; inconclusive means small, poorly fitted or top-dose-only effect; inactive means no such curve, though single readings can be large or run the other way.

This experiment in a line: FLuc inhibitory activity for the follow-up compounds in a cell-based assay to assess the activity of miR-21. Conditions: HeLa miR-21-FLuc reporter, luciferase luminescence, 48 h; series mostly up to 38.3 µM; activity change, positive = activation: at the top concentration. The text has this: NCGC Assay Overview: Firefly (Photinus pyralis) luciferase is one of the most commonly used transcriptional reporters. It is considered one of the more dynamically responsive reporters - that is, responsive to changes in reporter transcription - as it requires no post-translational modifications and is enzymatically active directly after protein synthesis (Wood, 1998). With no endogenous expression in mammalian cells and without the requirement of external excitation, it offers very little background signal, thus generally providing excellent signal to background for most assays. Previous profiling work to determine the prevalence of compounds that affect FLuc enzymatic activity (PubChem AID 411) identified that ~3% of the MLSMR library (then at ~72K) inhibited FLuc (Auld et al., 2008). […] Of the compounds identified in this profile that inhibited FLuc, 151 compounds were selected for further analysis, in an effort to better understand their mode of inhibiting FLuc. The assay described here was to determine the activity of the compounds in a cell-based firefly luciferase reporter gene assay originally designed to identify antagonists of miR-21. Compounds that inhibit miR-21 or compounds that stabilize FLuc intracellularly are identified as active compounds in the assay.
NCGC Assay Protocol Summary: Reagents: In-house detection reagent: 300mM Tris-HCl, 300mM Trizma base, 300mM MgCl, 1% Triton-X100, 5mM DTT, 500uM Coenzyme A trilithium salt (Sigma #C3019),450uM ATP (Sigma #A7699), 1mM D-luciferin sodium salt monohydrate (Biosynth #L8240) HeLa cells stably expressing firefly luciferase (FLuc) under the control of a CMV promoter (upstream) and a miR-21 binding sequence directly downstream of the gene. These cells endogenously express miR-21. Control compounds used were two known firefly luciferase inhibitors (3-(5-(3-chlorophenyl)-1,2,4-oxadiazol-3-yl)benzoic acid and 5-(2-fluorophenyl)-3-phenyl-1,2,4-oxadiazole), and DMSO. Assay Summary: 6uL of HeLa miR-21-FLuc cells in assay buffer (DMEM, Invitrogen #21063-029; 10% FBS, HyClone #SH30071.03) were dispensed at 2000cells/well (3.3 x 10^5 cells/mL) into Greiner solid-white TC-treated 1536-well plates using a Multidrop Combi (Thermo Fisher Scientific). Plates were incubated for one hour at 37 degree Celsius, 95% humidity, 5% CO2. These assay plates were then treated with 23nL of compound or DMSO using a Kalypsys pin tool, which allows for delivery of a 12-point titration of each compound to the assay plate, with a final compound concentration ranging from approximately ~38uM to 0.2nM. Assay plates were then incubated for 48 hours. After incubation, plates were allowed to come to RT for one hour prior to delivery of 3uL of 3X luciferase detection reagent. After a 15 minute incubation to allow for cell lysis, luciferase activity was measured using a ViewLux CCD imager (PerkinElmer), with an average exposure time of 2-12 seconds.
Turning to `COc1ccc(-c2nc3ccccc3s2)cc1O`, the Potency was 1790 nM (active).
Consider `O=C(O)c1cccc(NC(=O)c2ccc(Cl)c(S(=O)(=O)N3CCCCCC3)c2)c1`, for which the Potency is 634 nM (active).
In the case of `COc1ccc2nc(NC(=O)c3cccc(S(=O)(=O)N4CCOCC4)c3)sc2c1`, the Potency is 7110 nM (active).
On the same count and under the same terms, the figure for `Cc1ccc2sc(-c3ccc(NC(=O)c4cc(-n5cnnc5)ccc4Cl)cc3)nc2c1` is 1790 nM (active).
Turning to `O=C(Nc1cccc(-c2nc3ccccc3s2)c1)C1=COCCO1`, the Potency was 12600 nM (active).
Still for that read-out and setting: under `COc1c(C)cccc1C(=O)Nc1ccc(-c2nc3ccccc3s2)c(Cl)c1` stands 22500 nM (active).
As to `O=C(O)c1cccc(NC(=O)c2cccc(S(=O)(=O)N3CCc4ccccc43)c2)c1`, the “activity change, positive = activation” value is 18.1% (inactive).
The same measure, in the same setting: the figure for `O=C(Nc1ccccc1C(=O)O)c1ccc(NC(=O)C2CC2)cc1` is -13.5% (inactive).
Regarding `Nc1ccc(-c2nc3cc(N)ccc3s2)cc1`, the Potency is 2250 nM (active).
On the same count and under the same terms, the figure for `COc1ccc2nc(NC(=O)CCc3nc(-c4ccccc4F)no3)sc2c1` is 2520 nM (active); for `COc1ccc(-c2nc3ccccc3s2)cc1NC(=O)c1ccc(F)cc1` it is 12600 nM (active).
Still for that read-out and setting: the figure for `Cc1c(NC(=O)c2cc(-n3cnnc3)ccc2Cl)cccc1-c1nc2ccccc2s1` is 2830 nM (active).
For the molecule `Cn1c(N/N=C/c2cc3ccccc3nc2Cl)nc2ccccc21`, the Potency is 711 nM (active).
For the molecule `COc1ccc(-c2cccc(C(=O)Nc3cccc(C(=O)O)c3)c2)cc1`, the Potency was 4490 nM (active).
In the case of `O=C(Nc1ccccc1C(=O)O)c1cc(S(=O)(=O)NCc2ccccc2)ccc1Cl`, the “activity change, positive = activation” value was -6.4% (inactive).
For `Nc1ccccc1-c1nc2ccccc2s1`, the Potency is 3180 nM (active).
Regarding `Cc1ccc(C(=O)Nc2cccc(C(=O)O)c2)cc1S(=O)(=O)N1CCCC1`, the Potency is 1000 nM (active).
On the same count and under the same terms, under `CN(C)c1cccc(C(=O)Nc2ccc(-c3nc4ccccc4s3)cc2)c1` stands 503 nM (active); under `COc1ccc2nc(NC(=O)c3cnccn3)sc2c1`, 200 nM (active); under `NC(=O)Cc1ccc2sc(-c3ccccc3)nc2c1`, 1260 nM (active).
For the molecule `CCOc1ccc2nc(NC(=O)c3ccccn3)sc2c1`, the Potency is 56.5 nM (active).
`CCCC(=O)Nc1nc2ccc(OCC)cc2s1`: the Potency is 2830 nM (active).
On to `CCOc1ccc2nc(NC(=O)c3cccnc3)sc2c1`, for which the Potency was 1130 nM (active).
Consider `O=C(O)c1cccc(NC(=O)c2ccc(COc3ccc(Cl)cc3)cc2)c1`, for which the Potency is 12600 nM (active).
In the case of `COc1ccc2nc(NC(=O)c3ccc(NS(=O)(=O)c4cccs4)cc3)sc2c1`, the Potency was 8950 nM (active).
As for `COc1ccc(C(=O)Nc2ccccc2C(=O)Nc2ccccc2C(=O)O)cc1`, the Potency was 8950 nM (active).
In the case of `Cc1ccc(S(=O)(=O)N2CCN(C(=O)c3ccccc3-c3nc4ccccc4s3)CC2)c(C)c1`, the Potency was 20000 nM (active).
On to `O=C(COC(=O)c1ccccc1[N+](=O)[O-])c1ccc2c(c1)OCO2`, for which the Potency was 5040 nM (active).
In the case of `Cc1ccc2sc(-c3ccc(N)cc3)nc2c1`, the Potency is 50.4 nM (active).
Turning to `COc1ccc(NS(=O)(=O)c2cccc(C(=O)Nc3ccccc3C(=O)O)c2)cc1`, the “activity change, positive = activation” value was 5.31% (inactive).
Take `COc1ccc(C(=O)Nc2ccccc2C(=O)N/N=C/c2ccc(O)c(OC)c2)cc1`: the “activity change, positive = activation” value was -59.6% (inactive).
As for `CC(C)(C)C(=O)Nc1ccc(-c2nc3ccccc3s2)cc1`, the “activity change, positive = activation” value was -76.5% (inactive).
As to `Nc1ccccc1C(=O)Nc1cccc(C(=O)O)c1`, the Potency was 11300 nM (active).
For the molecule `CCOc1ccc2nc(NC(=O)Cc3cccs3)sc2c1`, the Potency was 3560 nM (active).
As for `COc1ccc(C(=O)Nc2ccccc2C(=O)Nc2ccc(C(=O)O)cc2)cc1`, the Potency was 8950 nM (active).
For the molecule `CCOc1ccc2nc(NC(=O)c3ccoc3C)sc2c1`, the Potency is 100 nM (active).
In the case of `O=C(Nc1ccccc1C(=O)O)c1cccc(NC(=O)c2ccccc2Br)c1`, the “activity change, positive = activation” value is 18.7% (inactive).
Consider `Cc1c(C)c2ccc(OCC(=O)Nc3ccccn3)c(C)c2oc1=O`, for which the Potency is 5.6 nM (active).
With `O=C(O)c1cccc(NC(=O)c2cccc(S(=O)(=O)N3CCCCC3)c2)c1`, the Potency was 14200 nM (active).
Consider `O=C(O)c1cccc(NC(=O)c2ccc(S(=O)(=O)c3ccccc3)cc2)c1`, for which the “activity change, positive = activation” value was 15.2% (inactive).
